Test results: PubChem BioAssay (NCI)
Compounds without any hit were thinned out: in the full panel of roughly 83,000, 20% have a hit.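 Single-dose data. Exposure time 48 hours. Values below 10 considered active.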 Unmarked numbers belong to inactive results. Calls of active or inactive are those of the source.

What was measured:
Test in all cases: NCI-60 one-dose screen, 48 h (100 = growth as untreated, 0 = no growth, -100 = all killed)
Settings in all cases: 10 µM unless noted
T-47D breast = tested on: T-47D breast
BT-549 breast = tested on: BT-549 breast
MDA-MB-435 melanoma = tested on: MDA-MB-435 melanoma
SW-620 colon = tested on: SW-620 colon
MCF7 breast = tested on: MCF7 breast
HCT-116 colon = tested on: HCT-116 colon
HCC-2998 colon = tested on: HCC-2998 colon
KM12 colon = tested on: KM12 colon

Row | Compound | growth (T-47D breast) | growth (BT-549 breast) | growth (MDA-MB-435 melanoma) | growth (SW-620 colon) | growth (MCF7 breast) | growth (HCT-116 colon) | growth (HCC-2998 colon) | growth (KM12 colon)
1 | O=C1/C(=C/c2ccc(-c3ccc(Br)cc3)o2)SC(=S)N1CCc1ccc(O)cc1 | 58.4% | 77.8% | 48.8% | 81.2% | 82.6% | 75.2% | 93.6% | 42.9%
2 | COc1ccccc1NC(=O)Cn1cc(CN2CCN(c3ccnc4cc(Cl)ccc34)CC2)nn1 | 81.7% | 96.8% | 97.6% | 91.9% | 83.5% | 98.3% | 107% | 89.6%
3 | C#CCOc1ccc2ncnc(Nc3ccc(NC(=O)CCl)cc3)c2c1 | 16.2% | -19.5% (active) | 17.7% | -13.9% (active) | 5.26% (active) | 0.822% (active) | 65.2% | 8.97% (active)
4 | CCOP(=O)(OCC)c1nc(-c2ccccc2)oc1NCc1cccnc1 | 85.5% | 111% | 104% | 101% | 103% | 102% | 106% | 111%
5 | Cc1nnc(-n2c(O)cc(=O)n(-c3ccccc3)c2=S)nc1/C=C/c1ccc(N(C)C)cc1 | 38% | 63.1% | 24.8% | 67.2% | 21.6% | 56.1% | 63.7% | 47.9%
6 | COc1cc(N2C(=O)[C@H](O)C2c2ccc(SC)cc2)cc(OC)c1OC (some centres not stated) | 49.2% | -6.32% (active) | -39.5% (active) | 23.7% | 13.5% | 1.16% (active) | 26.1% | 11.8%
7 | Fc1cccc(CNc2c3ccccc3nc3ccccc23)c1F | 68.3% | 90.6% | 87.3% | 41.4% | 29.8% | 17.5% | 58.4% | 87%
8 | Cc1ccc(/C=C2\CN(C(=O)OC(C)(C)C)C/C(=C\c3ccc(C)cc3)C2=O)cc1 | 61.1% | 99.9% | -44.4% (active) | 5.21% (active) | 15.7% | -44.4% (active) | 29.5% | -16% (active)
9 | Fc1ccc2[nH]cc(-c3nonc3-c3c[nH]c4ccc(Br)cc34)c2c1 | 3.33% (active) | 55.5% | 47.5% | 28.5% | 12.6% | 20.2% | 2.9% (active) | 7.15% (active)
10 | COC(=O)c1c2c(c(C)[n+]([O-])c1C)C(=O)C(NCc1ccc(Cl)cc1)=CC2=O | 37.5% | 77.9% | 9.83% (active) | 45.9% | 35.9% | 11.5% | 59.6% | 48.8%
11 | CN(CCn1sc(=O)n(Cc2ccccc2)c1=O)Cc1ccc2c(Cl)cc(Cl)c(O)c2n1 | 44.9% | 70.5% | 55.8% | 22.7% | 29.9% | 19% | 52.2% | 37.1%
12 | C[C@]12CC[C@@H]3c4ccc(O)c([N+](=O)[O-])c4CC[C@H]3[C@@H]1CCC2=O | 115% | 78.3% | 95.4% | 100% | 112% | 105% | 94.1% | 91.1%
13 | Nc1c(C(=O)Nc2ccccc2Cl)sc2nc3c(cc12)C(O)CCC3 (configuration not stated) | 38.6% | 52.1% | 1.93% (active) | 49.3% | 24.4% | 29.3% | 64.3% | 31.9%
14 | CC(=O)N(N=Nc1ccccc1)c1cccc2ccccc12 | 84.7% | 69.5% | 97.8% | 55.8% | 76.8% | 56.4% | 94.7% | 108%
15 | CS(=O)(=O)c1cccc(-c2c(-c3cccc(OS(N)(=O)=O)c3)nc3sccn23)c1 | 79.3% | 100% | 102% | 99.7% | 92% | 97.9% | 104% | 103%
16 | CN(C)C1CCN(Cc2ccc(NC(=O)c3cncc(C#Cc4cnc(N)c5ncccc45)c3)cc2C(F)(F)F)CC1 | 93.7% | 104% | -2.09% (active) | 68.1% | 73.6% | 86.7% | 99.6% | 9.65% (active)
17 | N#Cc1cnc(NCCc2ccncc2)nc1-n1cnc2ccccc21 | 54.5% | 48.5% | 69% | 58.8% | 64.4% | 24.8% | 58.5% | 25.9%
18 | C=CCn1c(SCC(=O)Nc2ccc(C(=O)/C=C/c3ccc(Cl)cc3)cc2)nnc1-c1cc(-c2ccc(S(N)(=O)=O)cc2)nc2ccccc12 | 81.8% | 80.5% | 76.1% | 100% | 38.6% | -31.5% (active) | 101% | 87.2%
19 | O=[N+]([O-])C1C(c2ccccc2)C12c1ccccc1-c1ccccc12 (configuration not stated) | 57.6% | -42.3% (active) | -23.1% (active) | 3.12% (active) | 9.88% (active) | -18.8% (active) | -18.8% (active) | 1.09% (active)
20 | COc1ccc(C2c3sc4c(F)cccc4c3Oc3nc[nH]c(=O)c32)cc1 (configuration not stated) | 70.5% | 84.6% | 82.1% | 89.7% | 45.7% | 79.9% | 91.7% | 81.7%
21 | Cc1ccc(-c2cc(-c3ccc(Cl)cc3)nc(NC(=O)c3cccnc3)n2)cc1 | 96.3% | 117% | 99.8% | 102% | 86.3% | 98.9% | 115% | 99.8%
22 | C=C1CC[C@@H]2[C@](C)(COC(C)=O)[C@H](OC(C)=O)CC[C@@]2(C)[C@@H]1CC(Sc1ccccc1)C1=CCOC1=O (some centres not stated) | 7.94% (active) | -22.6% (active) | 101% | 0.833% (active) | 2.14% (active) | -34.6% (active) | 44.7% | 18.6%
23 | O=C(NCc1ccccc1)Nc1ccccc1CNc1nc(Nc2ccc(OCCN3CCCC3)cc2)ncc1Cl | 104% | 96.3% | 82.9% | 77.1% | 65.9% | 95.5% | 96.9% | 94.2%
24 | CCN1CCN(c2cc(C(=O)Nc3nc(-c4cc(OC)c(OC)c(OC)c4)cs3)cc(C(F)(F)F)c2)CC1 | 43.7% | 75.2% | 74.4% | 65.6% | 39.8% | 33.4% | 43.9% | 71.1%
25 | O=C(OCc1ccc2cccc(O)c2n1)N1CCN(C(=O)c2cc3cc(F)ccc3[nH]2)CC1 | -68.3% (active) | -57.4% (active) | -89.8% (active) | -62.8% (active) | -28% (active) | -78.8% (active) | -4.94% (active) | -48.1% (active)
26 | Cc1ccccc1/C=C1\CN(C(=O)OC(C)(C)C)C/C(=C\c2ccccc2C)C1=O | 51.8% | 70.3% | 12% | 5.37% (active) | 19.2% | -53.9% (active) | 3.27% (active) | -32.8% (active)
27 | COc1ccc2c(O)c(/C=C3\N=Nc4ccccc43)oc2c1C[C@@H]1CCNC[C@H]1F | 94.3% | 73.8% | 68.3% | 6.01% (active) | 18.3% | -68.2% (active) | 78% | 10.9%
28 | Cc1ccc(/C=N/Nc2nc(Nc3ccccc3)nc(-n3nc(C)cc3C)n2)cc1 | 7.35% (active) | -5.91% (active) | 41.8% | 48.8% | 16.4% | 27.6% | 43.1% | 25.6%
29 | CC(C)CCC[C@@H](C)[C@H]1CC[C@H]2[C@@H]3CC=C4C[C@@H](C(C(=O)O)C(=O)O)CC[C@]4(C)[C@H]3CC[C@]12C | -13.8% (active) | -22.6% (active) | -55.6% (active) | -39.7% (active) | 1.84% (active) | -61.3% (active) | -47.5% (active) | -74.4% (active)
